{
  "source": "PubChem BioAssay (NCATS)",
  "note": "Several values for one entry are separate records, joined by “and”; a condition that tells them apart may be missing. Equal entries are not always repeated. Results filed as inconclusive are left out. Values without a mark were called inactive. Activity calls are given as the source filed them. The call rests on the fitted dose curve; in most records, active means well fitted cell-killing curve with a large enough effect; inconclusive means small, poorly fitted or top-dose-only effect; inactive means flat fitted curve, though single readings scatter. On the % scale 0 is the no-effect control and ±100 the full control effect.",
  "data": [
    {"test": "Cellular viability qHTS for adrenocortical cancer (ACC) cell line SW-13 (AID 1963989); further: nearly all actives have a fitted effect of over 65% in size;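 on activity (max response): cells grown in serum-free medium with ITS supplement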", "conditions": "SW-13 ACC cells viability, CellTiter-Glo, 48 h; activity (max response): active compounds read low", "source_text": "PI: Naris Nilubol, MD Surgical Oncology Program, National Cancer Institute (NCI) National Institute of Health (NIH), Bethesda, Maryland Adrenocortical cancer (ACC) is a rare malignancy with poor survival outcomes and few treatment options. Currently, mitotane is the only FDA-approved therapy for ACC. Although adjuvant radiation therapy is rarely utilized, it has the potential to improve survival in select cases. Through a quantitative high-throughput drug screen (qHTS), we identified auranofin (AF), a thioredoxin reductase (TXNRD) inhibitor, as a promising candidate drug. This study aims to evaluate whether AF can enhance the efficacy of radiation therapy in the treatment of ACC. Two human ACC cell lines, SW-13 and NCI-H295R, were screened using the National Center for Advancing Translational Sciences (NCATS) Pharmaceutical Collection (NPC) and the Mechanism Interrogation PlatE (MIPE) library (~4,991 compounds). CellTiter-Glo (Cat # G7570, Promega, Madison, WI) was utilized to measure cell viability. Described herein are the results of the corresponding viability assay.\nPROTOCOL TABLE (as described by Inglese J, Shamu CE and Guy RK. 2007) SEQUENCE No. (e.g., 1, 2, 3, etc.); […] (e.g., Cells, Incubation, Reagent, etc.); VALUE; DESCRIPTION. 1; Cells; 5 uL; white, solid-bottom, 1536-well tissue-culture treated plates. 2; Time; overnight culture at 37C with 5% CO2. 3; Compounds and control; 23 nL; Kalypsis pin tool (Wako USA) equipped with a 1536-well pin head to transfer to the assay plates. 4; Time; 48 hours; 37C with 5% CO2. 5; Reagent; 4 uL; CellTiter-Glo luminescent substrate mix. 6; Time; 20 min at room temperature. 7; Detection; Luminescence; ViewLux plate reader NOTES (numbers refer to Sequence numbers above) 1. SW13 cells were harvested from a T175 flask and resuspended in ITS-supplemented DMEM serum-free medium at a concentration of 300 000 cells/mL. Then 5 uL of resuspended cells were dispensed into each well of white, solid-bottom, 1536-well tissue-culture-treated plates using a multidrop combi dispenser. The plates were covered with stainless steel gasket lids. 2-3. The plates were cultured overnight at 37C with 5% CO2. Twenty-three nL of compounds (eight selected concentrations from the NPC / MIPE) or positive control (10 mM stock of bortezomib) in DMSO was transferred to each well of the assay plate using a pin tool (Kalypsys, San Diego, CA, USA). The final concentration of the compounds in the 5 uL assay volume ranged from 0.5 nM to 46 uM. 4-6. After 48 hours of incubation at 37C and 5% CO2, 4 uL of CellTilter-Glo luminescent substrate mix (Promega, Madison, WI, USA) was added to each well. Then the plates were incubated for 20 minutes at room temperature. 7. After incubation, luminescence was measured using a ViewLux plate reader (PerkinElmer, Waltham, MA, USA) with a clear filter was used to measure the number of metabolically competent cells. To determine compound activity in the qHTS assay, the titration-response data for each sample was plotted and modeled by a four-parameter logistic fit yielding IC50 and efficacy (maximal response) values. […] REFERENCES: Inglese J, Shamu CE and Guy RK, Reporting data from high throughput screening of small molecule libraries, Nature Chemical Biology, 2007, 3(8): 438-441. doi.org/10.1038/nchembio0807-438.", "values": [
      {"smiles": "C[C@@H](C1=C(CCN(C)C)Cc2ccccc21)c1ccccn1", "activity (max response)": "-0.59%"},
      {"smiles": "Nc1nccc2c1ncn2[C@@H]1C=C(CO)[C@@H](O)[C@H]1O", "Potency": "7.94 µM (active)"},
      {"smiles": "CC(C)c1ccc2c(c1)c(SC(C)(C)C)c(CC(C)(C)C(=O)O)n2Cc1ccc(Cl)cc1", "activity (max response)": "11.6%"},
      {"smiles": "CC(C)NCC(O)c1ccc(O)c(O)c1", "note": "(stereo not given)", "activity (max response)": "9.6% and -17.4%"},
      {"smiles": "CO[C@H]1/C=C/O[C@@]2(C)Oc3c(C)c(O)c4c(O)c(c(/C=N/N5CCN(C)CC5)c(O)c4c3C2=O)NC(=O)/C(C)=C\\C=C\\[C@H](C)[C@H](O)[C@@H](C)[C@@H](O)[C@@H](C)[C@H](OC(C)=O)[C@@H]1C", "activity (max response)": "-27.5%"},
      {"smiles": "Cc1ccc(C(=O)N(CCCN)[C@@H](c2oc3cc(Cl)ccc3c(=O)c2Cc2ccccc2)C(C)C)cc1", "Potency": "0.0141 µM (active)"},
      {"smiles": "O=C(Nc1ccc(F)c(C(F)(F)F)c1)Nc1nnc(-c2ccncc2)s1", "activity (max response)": "4.96%"},
      {"smiles": "Cc1cc(O)c(C)c(C)c1O", "activity (max response)": "6.25%"},
      {"smiles": "CCN(C(=O)c1ccccc1OC)c1cc2c(cc1N1CCNC[C@H]1C)n(C)c(=O)n2C", "activity (max response)": "1.48%"},
      {"smiles": "O=C(O)c1nc(=O)[nH]c(=O)[nH]1", "activity (max response)": "-18%"},
      {"smiles": "CN(C)C(=O)COC(=O)Cc1ccc(OC(=O)c2ccc(N=C(N)N)cc2)cc1", "activity (max response)": "3.47% and -2%"},
      {"smiles": "NS(=O)(=O)c1cc2c(cc1Cl)NC(CC1CCCC1)NS2(=O)=O", "note": "(stereo not given)", "activity (max response)": "10.5%"},
      {"smiles": "CC(C)N(CCC(=O)c1ccc2ccccc2c1)Cc1ccccc1", "activity (max response)": "-18.6%"},
      {"smiles": "FC(F)(F)c1ccc(Nc2nc3ccc(Oc4ccnc(-c5ncc(C(F)(F)F)[nH]5)c4)cc3[nH]2)cc1", "Potency": "22.4 µM (active)"},
      {"smiles": "Cc1cccc(C)c1OCC(C)N", "note": "(stereo not given)", "activity (max response)": "2.1%"},
      {"smiles": "CN(Cc1cnc2nc(N)nc(N)c2n1)c1ccc(C(=O)N[C@@H](CCC(=O)O)C(=O)O)cc1", "Potency": "18.4 nM (active) and 251 nM (active)"},
      {"smiles": "COc1cc2nc(N3CCN(C(=O)C4CCCO4)CC3)nc(N)c2cc1OC", "note": "(stereo not given)", "activity (max response)": "-21%"},
      {"smiles": "COc1cccc(Nc2c(C(N)=O)cnc3c(C)cc(S(=O)(=O)c4cccc(C(=O)N(C)C)c4)cc23)c1", "activity (max response)": "11.8%"},
      {"smiles": "CN1C(C(=O)Nc2ccccn2)=C(O)c2ccccc2S1(=O)=O", "activity (max response)": "-11.3% and -19.8%"},
      {"smiles": "CCOc1ccc(Cc2cc([C@@H]3O[C@H](CO)[C@@H](O)[C@H](O)[C@H]3O)ccc2Cl)cc1", "activity (max response)": "-2.91%"},
      {"smiles": "CCC1(C)CC(=O)NC1=O", "note": "(stereo not given)", "activity (max response)": "14.5% and 4.04%"},
      {"smiles": "NC(CC1c2ccccc2Oc2ccccc21)(C(=O)O)C1CC1C(=O)O", "note": "(stereo not given)", "activity (max response)": "1.03%"},
      {"smiles": "CC(=O)N(CC(O)CN(C(C)=O)c1c(I)c(C(=O)NCC(O)CO)c(I)c(C(=O)NCC(O)CO)c1I)c1c(I)c(C(=O)NCC(O)CO)c(I)c(C(=O)NCC(O)CO)c1I", "note": "(stereo not given)", "activity (max response)": "14.1%"},
      {"smiles": "Cc1cc(O)cc(C)c1Cl", "activity (max response)": "6.52%"},
      {"smiles": "CCN(CC)C(C)CN1c2ccccc2Sc2ccccc21", "note": "(stereo not given)", "activity (max response)": "16.5%"},
      {"smiles": "Oc1ccccc1", "activity (max response)": "8.68%"},
      {"smiles": "C[C@@H]1CC[C@@]2(OC1)OC1CC3C4CC=C5CC(O)CCC5(C)C4CCC3(C)C1[C@@H]2C", "note": "(stereo not given in full)", "activity (max response)": "-3.87%"},
      {"smiles": "COc1cc(NS(=O)(=O)c2ccc(N)cc2)nc(C)n1", "activity (max response)": "1.38%"},
      {"smiles": "CNC1(C)C2CCC(C2)C1(C)C", "note": "(stereo not given)", "activity (max response)": "-10.9%"},
      {"smiles": "CN(CC(=O)N(Cc1ccc(C2CCCCC2)cc1)c1ccc(C(=O)O)c(O)c1)S(=O)(=O)c1c(F)c(F)c(F)c(F)c1F", "activity (max response)": "-5.17%"},
      {"smiles": "COc1cc2c3c(n(CCCNCCO)c(=O)c2cc1OC)-c1cc2c(cc1C3=O)OCO2", "Potency": "0.447 µM (active)"},
      {"smiles": "CO[C@H]1C=CO[C@@]2(C)Oc3c(C)c(O)c4c(O)c(c(/C=N/N5CCN(C)CC5)c(O)c4c3C2=O)NC(=O)/C(C)=C\\C=C[C@H](C)[C@H](O)[C@@H](C)[C@@H](O)[C@@H](C)[C@H](OC(C)=O)[C@@H]1C", "activity (max response)": "-17.1%"},
      {"smiles": "CN[C@@H]1[C@H](O)[C@H](NC)[C@H]2O[C@@]3(O)C(=O)C[C@@H](C)O[C@H]3O[C@@H]2[C@H]1O", "activity (max response)": "16.5%"},
      {"smiles": "CC(C)(C)NC(=O)[C@H]1CC[C@H]2[C@@H]3CC[C@H]4NC(=O)C=C[C@]4(C)[C@H]3CC[C@]12C", "activity (max response)": "-6.83% and 2.59%"},
      {"smiles": "CCOC(N)=O", "activity (max response)": "11.5%"},
      {"smiles": "O=C(O)CCCC[P+](c1ccccc1)(c1ccccc1)c1ccccc1", "activity (max response)": "2%"},
      {"smiles": "CN(C)CCN1CCN(c2cccc(Cl)c2)C1=O", "activity (max response)": "10.1%"},
      {"smiles": "Nc1ncnc2c1ncn2[C@@H]1O[C@H](CO)[C@@H](O)[C@@H]1O", "activity (max response)": "-11.9%"},
      {"smiles": "Cc1ncc([N+](=O)[O-])n1CC(O)CCl", "note": "(stereo not given)", "activity (max response)": "-4.94%"},
      {"smiles": "CC(C)(C)c1nnc(NS(=O)(=O)c2ccc(N)cc2)s1", "activity (max response)": "-5.75%"}
    ]}
  ]
}
